Measured values from article PMC5540273 (PLoS ONE, 2017).

Legend:
Details in all cases: concentration: 1 μM, replicates: in singlicate; n = 1
PDPK1 = tested on: PDPK1
PFTAIRE2 = tested on: PFTAIRE2
PFTK1 = tested on: T1, PFTK1
T1 construct: gene CDK14

PHKG1 = tested on: PHKG1
PHKG2 = tested on: PHKG2
PIK3C2B = tested on: PIK3C2B
PIK3C2G = tested on: PIK3C2G
PIK3CA = tested on: PIK3CA
PIK3CB = tested on: PIK3CB
PIK3CD = tested on: PIK3CD
PIK3CG = tested on: PIK3CG
PIK4CB = tested on: T2, PIK4CB
T2 construct: gene PI4KB

PIKFYVE = tested on: PIKFYVE
PIM1 = tested on: PIM1
PIM2 = tested on: PIM2
PIM3 = tested on: PIM3
PIP5K1A = tested on: PIP5K1A
PIP5K1C = tested on: PIP5K1C
PIP5K2B = tested on: PIP5K2B
PIP5K2C = tested on: T3, PIP5K2C
T3 construct: gene PIP4K2C
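Further: KINOMEscan kinase panel screen.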

| Compound | %Inh (PDPK1) [%] | %Inh (PFTAIRE2) [%] | %Inh (PFTK1) [%] | %Inh (PHKG1) [%] | %Inh (PHKG2) [%] | %Inh (PIK3C2B) [%] | %Inh (PIK3C2G) [%] | %Inh (PIK3CA) [%] | %Inh (PIK3CB) [%] | %Inh (PIK3CD) [%] | %Inh (PIK3CG) [%] | %Inh (PIK4CB) [%] | %Inh (PIKFYVE) [%] | %Inh (PIM1) [%] | %Inh (PIM2) [%] | %Inh (PIM3) [%] | %Inh (PIP5K1A) [%] | %Inh (PIP5K1C) [%] | %Inh (PIP5K2B) [%] | %Inh (PIP5K2C) [%] |
| --- | --- | --- | --- | --- | --- | --- | --- | --- | --- | --- | --- | --- | --- | --- | --- | --- | --- | --- | --- | --- |
| Cc1cccc(-c2cc(-c3c[nH]nc3-c3ccccn3)ccn2)c1 [GW679395] | 0 | 1 | 11 | 0 | 0 | 1 | 0 | 0 | 0 | 0 | 0 | 0 | 0 | 20 | 0 | 0 | 35 | 54 | 0 | 39 |
| COc1cc2ncn(-c3cc(OCCCc4ccccc4)c(C(N)=O)s3)c2cc1OC [GSK205189] | 11 | 8 | 34 | 2 | 20 | 8 | 0 | 0 | 0 | 0 | 0 | 0 | 0 | 0 | 0 | 0 | 0 | 69 | 0 | 9 |
| CN1C(=O)C(Nc2cc(Cl)c(O)c(Cl)c2)=C(c2ccc(Cl)cc2)C1=O [SB-404321] | 0 | 0 | 0 | 0 | 0 | 0 | 0 | 0 | 0 | 0 | 10 | 36 | 24 | 0 | 0 | 0 | 0 | 27 | 0 | 30 |
| C[C@@H]1CC[C@H](C(=O)NC2CCCCC2)CN1c1cc(-c2ccc3c(N)n[nH]c3c2)nc(N)n1 [GSK2291363] | 95.3 | 26 | 27 | 0 | 17 | 0 | 0 | 0 | 0 | 0 | 0 | 0 | 0 | 22 | 0 | 8 | 100 | 53 | 52 | 30 |
| Cc1ccc(Oc2ccc(Nc3ncnc4cc[nH]c34)cc2C)cn1 | 25 | 7 | 0 | 0 | 0 | 24 | 60 | 5 | 57 | 54 | 7 | 42 | 1 | 41 | 7 | 36 | 7 | 0 | 0 | 0 |
| COc1ccc(-c2cc3c(C)nc(N)nc3n([C@H]3CC[C@H](OCCO)CC3)c2=O)cn1 | 0 | 0 | 0 | 7 | 0 | 98.1 | 98.1 | 100 | 100 | 96.6 | – | 96.1 | 11 | 0 | 44 | 0 | 0 | 1 | 2 | 9 |
| CCn1c(-c2ccoc2)nc2cnccc21 [SB-733887] | 0 | 15 | 0 | 0 | 0 | 6 | 0 | 0 | 0 | 0 | 0 | 20 | 3 | 0 | 0 | 36 | 11 | 0 | 0 | 32 |
| COc1cccc(C2=C(Nc3cccc(C(=O)O)c3)C(=O)NC2=O)c1 [SB-390770] | 0 | 13 | 0 | 0 | 1 | 0 | 22 | 8 | 0 | 32 | 5 | 0 | 0 | 0 | 0 | 0 | 5 | 56 | 4 | 23 |
| COC(=O)c1c(-c2ccccc2)c2cc(Br)ccc2c(=O)n1Cc1ccc(NC(=O)CCC(=O)O)cc1 | 0 | 17 | 0 | 0 | 0 | 0 | 1 | 0 | 24 | 0 | 7 | 0 | 5 | 4 | 24 | 3 | 4 | 0 | 35 | 0 |
| CCC(=O)c1c(-c2ccccc2)c2cc(Cl)ccc2c(=O)n1Cc1ccc(C(=O)O)cc1 | 0 | 0 | 0 | 0 | 0 | 0 | 0 | 0 | 3 | 0 | 0 | 0 | 0 | 0 | 0 | 0 | 18 | 15 | 0 | 16 |
| Cl.c1ccc(Cn2cnc3cc(Nc4ncnc5ccccc45)ccc32)cc1 [GW272142] | 0 | 16 | 23 | 0 | 1 | 3 | 0 | 1 | 71 | 0 | 0 | 0 | 6 | 0 | 0 | 0 | 0 | 38 | 0 | 17 |
